Laboratory results as given in the supplement of paper PMC11634586.
A number with no mark means an inactive call.

Tested on: NCI-H1688
Assay: inhibition of cell viability relative to untreated control (fraction); higher = stronger growth inhibition, active = 0.5 or more
Details: 30 µM; 24 h
Method in brief: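 Viability of NCI-H1688 small cell lung cancer cells was assessed with Cell Counting Kit-8 by absorbance at 450 nm, in triplicate, after a 24 h exposure to a natural compound library (TargetMol) at 30 µM at 37°C and 5% CO2. The cells had been seeded at 3 × 10^3 cells/well in 96-well plates 24 h before treatment. Inhibition of cell viability is reported as a fraction, derived from viability normalised against untreated cells.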

SMILES | inhibition of cell viability
O=C(O)CCCCCCCC(=O)O [Azelaic acid] | 0.133
OC[C@H]1O[C@H](O[C@H]2O[C@H](CO)[C@@H](O)[C@H](O)[C@H]2O)[C@H](O)[C@@H](O)[C@@H]1O [D-(+)-Trehalose dihydrate] | 0.249
COc1cc(O)cc(OC)c1OC [3,4,5-Trimethoxyphenol] | 0.0652
COC(=O)C1=CC[C@@]23CC[C@@H]([C@@](C)(/C=C/C=C(\C)C(=O)O)OC2=O)[C@@]3(OC(C)=O)CC1 [Pseudolaric Acid B] | 0.813 (active)
O=c1c(O[C@@H]2O[C@H](CO)[C@H](O)[C@H](O)[C@H]2O)c(-c2ccc(O)c(O)c2)oc2cc(O)cc(O)c12 [Hyperoside] | -0.0387
CC(/C=C/C=C(\C)C(=O)O[C@@H]1O[C@H](CO[C@@H]2O[C@H](CO)[C@@H](O)[C@H](O)[C@H]2O)[C@@H](O)[C@H](O)[C@H]1O)=C\C=C\C=C(C)\C=C\C=C(/C)C(=O)O[C@@H]1O[C@H](CO[C@@H]2O[C@H](CO)[C@@H](O)[C@H](O)[C@H]2O)[C@@H](O)[C@H](O)[C@H]1O [Crocin] | 0.267
COc1ccc([C@@H]2CC(=O)c3c(O)cc(O[C@@H]4O[C@H](CO[C@@H]5O[C@@H](C)[C@H](O)[C@@H](O)[C@H]5O)[C@@H](O)[C@H](O)[C@H]4O)cc3O2)cc1O [Hesperidin] | 0.0198
C/C(=C\C(=O)OCCCCCCCCC(=O)O)C[C@@H]1OC[C@H](C[C@@H]2O[C@H]2[C@@H](C)[C@H](C)O)[C@@H](O)[C@H]1O [Mupirocin] | 0.0375
